Screening data as filed in PubChem BioAssay.
Rows were chosen to be rich in hits. Some 28% of all compounds tested hit in one or more screens of this group.
CYP2C9 inhib: blockers of cytochrome P450 2C9 activity – biochemical, luminescence, ADME assay, primary screen; P11712; CYP2C9 Supersomes, luciferin-H conversion; inhibition, % at 5 µM; 96,000 compounds, 20% hits; AID 777, 2007;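 active means blocking of liver enzyme CYP2C9 beyond about 50% at 5 µM, limit read from the data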
CYP2C19 inh: blockers of cytochrome P450 2C19 activity – biochemical, luminescence, ADME assay, primary screen. P33261. CYP2C19 Supersomes, luciferin-H EGE luminescence, 30 min. inhibition, % at 5 µM. 96,000 compounds, 21% hits. AID 778, 2007;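 active means CYP2C19 inhibition above a set limit at 5 µM in the primary screen, cut at about 50% in these data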;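 further: plate controls were negative control wells for no effect and 2.5 mM tranylcypromine positive control for full effect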
Target sequence (P33261 whole entry, looked up): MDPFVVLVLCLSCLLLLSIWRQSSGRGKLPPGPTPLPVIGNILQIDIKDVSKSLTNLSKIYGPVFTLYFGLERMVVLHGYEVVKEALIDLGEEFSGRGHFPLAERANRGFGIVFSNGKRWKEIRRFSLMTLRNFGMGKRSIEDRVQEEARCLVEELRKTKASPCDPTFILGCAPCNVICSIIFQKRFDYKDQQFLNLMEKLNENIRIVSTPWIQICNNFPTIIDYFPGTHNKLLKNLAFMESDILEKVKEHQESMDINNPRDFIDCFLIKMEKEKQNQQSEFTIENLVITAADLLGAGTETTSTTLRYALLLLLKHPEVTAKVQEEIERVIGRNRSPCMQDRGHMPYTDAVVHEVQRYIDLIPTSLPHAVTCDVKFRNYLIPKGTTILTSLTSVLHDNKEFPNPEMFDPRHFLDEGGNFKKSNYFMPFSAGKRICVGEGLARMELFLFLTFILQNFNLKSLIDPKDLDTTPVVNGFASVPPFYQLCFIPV
CYP2C9 act: human CYP2C9 activators, primary screen, biochemical, luminescence; Cytochrome P450 2C9 (Homo sapiens), P11712; recombinant CYP2C9, luciferin-H conversion; hits give high values; factor 1 = untreated enzyme, 0 = blocked; activation factor at 5 µM; 96,000 compounds, 1.4% hits;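 active means activation factor of 2 or more for CYP2C9 at a 5 µM dose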;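 further: 0 = sulfaphenazole-blocked wells and 1 = vehicle-only wells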
CYP2C19 act: human CYP2C19 activators, primary screen, biochemical, luminescence; Cytochrome P450 2C19 (Homo sapiens), P33261; activation factor at 5 µM; recombinant CYP2C19, luciferin-H EGE luminescence; hits give high values; 0 = fully inhibited enzyme, 1 = untreated enzyme; 96,000 tested, under 10 active;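 active means activation factor of at least 2 at 5 µM in the primary screen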;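 further: 0 = wells with 2.5 mM tranylcypromine and 1 = vehicle-only wells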
Plk1 PBD FP: Plk1 polo box domain binding inhibitors, primary screen, biochemical, fluorescence polarization; Plk1 PBD phosphopeptide binding; inhibition, %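 (tested at about 20 µM)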; 97,000 compounds, 0.13% hits; in the data active means inhibition above about 34%, passing the limit was not always enough
PLK1 inh: human PLK1 kinase inhibitors, primary screen, biochemical, TR-FRET; Serine/threonine-protein kinase PLK1 (Homo sapiens), P53350; recombinant PLK1 kinase, TR-FRET peptide phosphorylation; inhibition, % at 10 µM; AID 619, 2007; 97,000 compounds, 0.53% hits;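 active means inhibition of 50% or more in the single-concentration screen; inactive means inhibition below 50%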;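 further: 0% = DMSO max control and 100% = H-89 dihydrochloride min control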
* marks the source's active call; other numbers are inactive results; . = not tested or not shown.

SMILES	CYP2C9 inhib	CYP2C19 inh	CYP2C9 act	CYP2C19 act	Plk1 PBD FP	PLK1 inh
O=C(O)c1ccc2cc[nH]c2c1	17	18	0.8	0.8	-20	-4
Cc1[nH]n(-c2ccccc2)c(=O)c1C1(C(F)(F)F)C(=O)N(c2ccc(F)cc2)C2=C1C(=O)CC(C)(C)C2 (stereo not given)	78*	26	0.2	0.7	-11	-7
O=C1c2ccccc2OC2(C=Cc3ccccc3O2)N1Cc1ccccc1 (stereo not given)	94*	97*	0.1	0	-6	-7
COc1ccc(C(=O)NCc2ccccc2)cc1S(=O)(=O)N1CCCc2ccccc21	55*	26	0.5	0.7	-7	-8
COc1ccccc1NC(=O)CNC(=O)c1ccccc1C	-35	24	1.3	0.8	-11	1
COC(=O)CC1SC(=O)NC1=Nc1ccc(C)cc1 (stereo not given)	23	75*	0.8	0.2	.	.
CC1(C(=O)NC2CCCCC2)CCC(=O)N1Cc1cccs1 (stereo not given)	-46	18	1.5	0.8	8	8
CCc1ccc(CN2CCN(S(=O)(=O)Cc3ccccc3)CC2)cc1	1	18	1	0.8	17	3
COc1cccc(NC(=O)CC2SC(=Nc3ccccc3)NC2=O)c1 (stereo not given)	70*	63*	0.3	0.4	-3	-19
CSc1nnc(-c2sccc2OCc2ccccc2)n1C	31	16	0.7	0.8	16	-5
CCSc1nc(O)c(CC)c(=O)n1C(C)CC (stereo not given)	-6	-4	1.1	1	10	-13
CCOC(=O)CSCC(=O)Nc1c(C(=O)C2CC2)oc2ccccc12	.	.	.	.	18	-9
CCCCn1c(=O)n(C)c(=O)c2c(C(F)(F)F)cc(-c3ccncc3)nc21	48	73*	0.5	0.3	-12	14
CC(C)(C)c1ccc(-c2nc(-c3ccncc3)no2)cc1	.	.	.	.	16	0
CC(=O)Nc1nc(SCCCc2ccccc2)n[nH]1	19	80*	0.8	0.2	-14	-5
CCn1c(SCC(N)=O)nnc1-c1ccco1	-34	-21	1.3	1.2	-25	-11
CCSC(=Nc1ccccc1)C1=C(O)COC1=O	5	1	0.9	1	3	-15
CCOC(=O)c1sc2ncn(CC(=O)N(CC)CC)c(=O)c2c1C	19	10	0.8	0.9	-39	3
Cc1ccc2nc(SCc3ccc([N+](=O)[O-])cc3)[nH]c2c1	.	.	.	.	5	-9
O=c1c2ccccc2nnn1CSc1ccc2c(c1)OCCO2	55*	94*	0.5	0.1	0	-1
CC(=O)N1CCC2(CC1)C(C#N)=C(N)Oc1n[nH]c(C)c12	-21	-10	1.2	1.1	.	.
O=C(NC1CCCCC1)C1Cc2ccccc2CN1S(=O)(=O)c1ccc(F)cc1 (stereo not given)	.	.	.	.	1	-12
Cc1cc(S(=O)(=O)NCc2cccnc2)ccc1-n1cnnn1	-19	37	1.2	0.6	-8	-12
CCOc1cc(C)c(-c2onc(C(F)(F)F)c2-c2csc(C)n2)c(O)c1	21	76*	0.8	0.2	-12	-2
CC(C)(C)c1ccc(-c2noc(CCC(=O)NCC3CCCO3)n2)cc1 (stereo not given)	48	65*	0.5	0.4	-7	-5
SMILES	CYP2C9 inhib	CYP2C19 inh	CYP2C9 act	CYP2C19 act	Plk1 PBD FP	PLK1 inh
Cc1ccc(C)n1NC(=O)c1ccc(O)cc1	32	2	0.7	1	2	-9
COCCn1nnnc1C(c1ccccc1)N1CCN(C)CC1 (stereo not given)	-2	3	1	1	-9	1
C/C(N)=C(/C#N)C(=O)CSc1nnc(-c2ccccc2Br)o1	-13	96*	1.1	0	-7	0
COc1cc(OC)c(C2N(c3ccc(Cl)cc3)C(=O)C3CCCN32)cc1OC (stereo not given)	36	30	0.6	0.7	-3	10
Cn1nnnc1SCCNS(=O)(=O)c1ccccc1	-4	78*	1	0.2	6	-20
CC1=C(C#N)C(NC(=O)c2ccco2)(C(F)(F)F)C(=O)N1 (stereo not given)	-23	2	1.2	1	3	-14
CCOc1ccc(S(=O)(=O)N2CCCC2)cc1	-26	32	1.3	0.7	-18	-5
COc1ccccc1C(=O)Nc1ccc2c(c1)OCO2	14	90*	0.9	0.1	0	-14
Cc1cc(NC(=O)c2oc3ccccc3c2C)ccc1-n1cnnn1	77*	43	0.2	0.6	21	-4
COc1cc(CO)cc(-c2cc(CO)cc(OC)c2OC)c1OC	4	11	1	0.9	5	-7
Cc1ccc(C)n1-c1ccc(N2CCOCC2)nc1	9	17	0.9	0.8	7	-10
Cc1cc(NC(=O)CSc2nnc(COc3ccccc3)n2Cc2ccco2)no1	38	-2	0.6	1	-15	-16
O=C(NC1CC2CCC1C2)C1CCN(S(=O)(=O)c2ccc(-c3nn[nH]n3)cc2)CC1 (stereo not given)	87*	-17	0.1	1.2	-30	-5
CCOC(=O)COC(=O)c1ccc(O)cc1	-47	7	1.5	0.9	.	.
O=C1CC(Cc2ccccc2)C(=O)N1Cc1ccco1 (stereo not given)	0	38	1	0.6	18	32
CCOC(=O)c1ccc(S(=O)(=O)N2CCN(CC(=O)NC(=O)NC3CCCCC3)CC2)cc1	60*	16	0.4	0.8	-8	-13
N#Cc1c2n(c3c(=O)n(Cc4ccccc4)cnc13)CCCC2	82*	98*	0.2	0	5	-7
O=C(CCCN1C(=O)c2ccccc2C1=O)N1CCN(c2ccccn2)CC1	37	7	0.6	0.9	13	-11
CCOC(=O)C1=NN(c2ccccc2)C(=O)/C1=C\c1ccc(N(C)C)cc1	19	3	0.8	1	11	-9
CCC(=O)Nc1nc2nc(C)cc(=O)n2[nH]1	-3	3	1	1	29	-4
c1ccc(-n2c(-c3ccncc3)nnc2-c2cccs2)cc1	54*	71*	0.5	0.3	-20	-10
COc1cccc(NC(=O)Cc2ccccc2)c1	31	94*	0.7	0.1	-40	-11
CCOC(=O)CS(=O)(=O)c1ccc2ccccc2c1	-193	87*	2.9*	0.1	-10	-10
